Data reported in PubChem BioAssay (EPA / NIEHS).
Results filed as inconclusive are left out. The source made the active and inactive calls. Rule for the calls: active = hit-call score of the fitted dose curve at least 0.9, where 1 is the maximum; inconclusive = response in the unintended direction; inactive = score below 0.9.

Molecular target: AR (gene 367) (UniProt P10275)
Assay: ACEA_AR_antagonist_80hr: ACEA Biosciences xCELLigence Real-Time Cell Analysis on Androgen Receptor Antagonism for Proliferation (AID 2283787)
Experimental: ACEA_AR_antagonist is a cell-based, single-readout assay that uses 22Rv1, a human prostate cancer cell line, with measurements taken at 80 hours after chemical dosing in a 384-well plate, although TO5 and TO6 (mc0.srcf) used a 96-well plate. Differences in plate size can be ignored given data normalization.ACEA_AR_antagonist_80hr is one of two assay component(s) measured or calculated from the ACEA_AR assay. It is designed to make measurements of real-time cell-growth kinetics, a form of growth reporter, as detected with electrical impedance signals by Real-Time Cell Electrode Sensor (RT-CES) technology.Data from the assay component ACEA_AR_antagonist_80hr was analyzed in the positive analysis fitting direction relative to DMSO as the negative control and baseline of activity. Using a type of growth reporter, measures of the cells for loss-of-signal activity can be used to understand the signaling at the pathway-level as they relate to the gene AR. Furthermore, this assay endpoint can be referred to as a primary readout, because this assay has produced multiple assay endpoints where this one serves a signaling function. To generalize the intended target to other relatable targets, this assay endpoint is annotated to the nuclear receptor intended target family, where the subfamily is steroidal.
The xCELLigence system Multi-E-Plate stations were used to measure the time-dependent response to chemicals. Each compound was tested in an eight-point, 1:4 serial dilution series starting at a maximum final concentration of 100 uM. A maximum starting concentration of 0.5% DMSO was present in the 100 uM chemical samples and was diluted along with the test article dilution series. The screen was performed in biological duplicate using two separate, 96-well, E-Plates 96 for each dilution series (n = 2). Positive controls (MG132 and testosterone) and a negative control (assay media) were tested in quadruplicate on each testing plate. […] Reference compounds were tested with 8 concentrations with 1:5 serial dilutions. All screening was carried out by ACEA Biosciences, Inc. (San Diego, CA). 22Rv1 cells purchased from ATCC were maintained in media supplemented with 10% fetal bovine serum (FBS). Before screening, 22Rv1 cells were preconditioned in assay medium. Cells were then detached and seeded in E-Plates 96 in assay medium. After overnight monitoring of growth once every hour, compounds were added to […] cells and remained in the medium until the end of the experiment. Cellular responses were then recorded once every 5 min for the first 5 h, and once every hour for an additional 100 h.

Sequence of AR (gene 367) (P10275 whole entry, looked up): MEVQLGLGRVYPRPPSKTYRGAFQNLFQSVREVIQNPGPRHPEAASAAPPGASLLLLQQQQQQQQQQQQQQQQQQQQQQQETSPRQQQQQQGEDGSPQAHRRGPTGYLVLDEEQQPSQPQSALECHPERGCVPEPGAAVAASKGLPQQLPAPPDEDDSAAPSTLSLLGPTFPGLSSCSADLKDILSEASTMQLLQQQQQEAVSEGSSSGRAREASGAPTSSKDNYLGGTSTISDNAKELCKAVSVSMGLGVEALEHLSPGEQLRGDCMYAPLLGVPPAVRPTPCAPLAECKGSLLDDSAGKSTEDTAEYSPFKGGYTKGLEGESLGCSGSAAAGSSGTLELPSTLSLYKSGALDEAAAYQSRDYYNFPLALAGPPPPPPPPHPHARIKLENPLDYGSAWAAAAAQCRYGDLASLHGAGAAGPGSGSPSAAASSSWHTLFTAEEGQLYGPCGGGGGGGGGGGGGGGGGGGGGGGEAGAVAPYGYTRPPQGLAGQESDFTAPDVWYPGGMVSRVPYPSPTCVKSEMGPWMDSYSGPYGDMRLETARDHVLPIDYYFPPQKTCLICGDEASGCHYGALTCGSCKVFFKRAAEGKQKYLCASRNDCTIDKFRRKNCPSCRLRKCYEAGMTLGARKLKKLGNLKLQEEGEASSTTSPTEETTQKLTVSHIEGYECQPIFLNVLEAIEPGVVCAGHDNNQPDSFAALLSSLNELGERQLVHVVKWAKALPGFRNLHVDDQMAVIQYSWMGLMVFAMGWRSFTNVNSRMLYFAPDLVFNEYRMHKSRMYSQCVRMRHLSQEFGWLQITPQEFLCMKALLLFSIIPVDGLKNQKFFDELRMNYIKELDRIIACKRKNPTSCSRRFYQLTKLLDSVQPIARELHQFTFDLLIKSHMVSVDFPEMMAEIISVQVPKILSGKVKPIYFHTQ

SMILES	outcome	AC50
COP(=O)(OC)OC	inactive	
CCC1(c2ccc(N)cc2)CCC(=O)NC1=O (stereo not given)	inactive	
O=[N+]([O-])c1ccc(O)c([N+](=O)[O-])c1		50 µM (active)
CC(C)(c1ccc(OCC2CO2)cc1)c1ccc(OCC2CO2)cc1 (stereo not given)	inactive	
CCN1CCC2(CC1)COc1cc3c(cc12)N(C(=O)c1ccc(-c2ccc(-c4nnc(C)o4)cc2C)cc1)CC3		8.66 µM (active)
CC(=O)[O][Hg][c]1ccccc1		1.21 µM (active)
CCOP(=S)(OCC)Oc1nc(Cl)c(Cl)cc1Cl		74.9 µM (active)
Cc1ccc2ccccc2c1C		16.6 µM (active)
ClC1(Cl)C2(Cl)C3(Cl)C4(Cl)C(Cl)(Cl)C5(Cl)C3(Cl)C1(Cl)C5(Cl)C24Cl (stereo not given)	inactive	
CCC(=O)C(CC(C)N(C)C)(c1ccccc1)c1ccccc1 (stereo not given)		28.2 µM (active)
Clc1ccc(COC(Cn2ccnc2)c2ccc(Cl)cc2Cl)cc1 (stereo not given)		8.61 µM (active)
O=C1C2(Cl)C3(Cl)C4(Cl)C(Cl)(Cl)C5(Cl)C3(Cl)C1(Cl)C5(Cl)C24Cl (stereo not given)		7.92 µM (active)
c1cc[c]([Hg][c]2ccccc2)cc1		21.9 µM (active)
CC12CC1(C)C(=O)N(c1cc(Cl)cc(Cl)c1)C2=O (stereo not given)		78.4 µM (active)
Cc1ccccc1C(=O)Nc1cccc(OC(C)C)c1	inactive	
CC(C)c1cccc(C(C)C)c1O	inactive	
COP(=S)(OC)Oc1ccc(Sc2ccc(OP(=S)(OC)OC)cc2)cc1	inactive	
C[C@H]1CCCC(=O)CCC/C=C/c2cc(O)cc(O)c2C(=O)O1		13.9 µM (active)
O=c1[nH]c(=O)[nH]c(=O)[nH]1	inactive	
COP(=O)(OC)O/C(=C\Cl)c1cc(Cl)c(Cl)cc1Cl	inactive	
